Data as given in PubChem BioAssay (EPA / NIEHS).
Records with an inconclusive call do not appear. The source made the active and inactive calls. How the source made its calls, unless noted: active means hit-call score of the fitted dose curve at least 0.9, where 1 is the maximum; inconclusive means response in the unintended direction; inactive means score below 0.9.

How the values were obtained:
[1] = TOX21_p53_BLA_p3_viability: Viability Assessment in the Tox21 HCT-116 p53 Agonism Beta-lactamase Assay, Phase 3 (AID 2283593);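 further: cells exposed to compound for 16 h before reading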
Procedure, shortened: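 HCT116 cells, 4000/well, dosed 5 h after plating by pin transfer (217-fold dilution from DMSO stock) and incubated 16 h at 37C, 5% CO2. Viability read as ATP luminescence with CellTiter-Glo after 30 min at room temperature.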

[2] = target: Cellular tumor antigen p53 (Homo sapiens) (UniProt P04637); test: TOX21_p53_BLA_p3_ratio: Tox21 HCT-116 p53 Agonism Beta-lactamase Assay, Ratio, Phase 3 (AID 2283596)
Procedure, shortened: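 Cells were seeded at 4000/well, rested 5 h at 37C, then dosed with DMSO compound solutions (217-fold dilution) for 16 h. CCF4-AM substrate was loaded for 2 h at room temperature, and the 460/530 nm emission ratio was fitted for gain of signal versus DMSO.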

[3] = TOX21_p53_BLA_p4_viability: Viability Assessment in the Tox21 HCT-116 p53 Agonism Beta-lactamase Assay, Phase 4 (AID 2283597);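 further: hits lower the luminescence signal meaning cytotoxicity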
Procedure, shortened: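 Cytotoxicity was inferred from loss of CellTiter-Glo luminescence. HCT116 cells had been dosed with compounds after 5 h plating, incubated 16 h at 37C and 5% CO2, and exposed to the CCF4-AM substrate for 2 h.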

[4] = target: Cellular tumor antigen p53 (Homo sapiens) (UniProt P04637); test: TOX21_p53_BLA_p5_ratio: Tox21 HCT-116 p53 Agonism Beta-lactamase Assay, Ratio, Phase 5 (AID 2283599)
Procedure, shortened: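 HCT-116 p53-bla cells (4000/well) plated 5 h, dosed with compound (217-fold DMSO dilution) for 16 h at 37 C; CCF4-AM substrate 2 h at room temperature. Activity is the 460/530 nm emission ratio (405 nm excitation), fitted in gain-of-signal direction versus DMSO.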

[5] = target: Cellular tumor antigen p53 (Homo sapiens) (UniProt P04637); test: TOX21_p53_BLA_p4_ratio: Tox21 HCT-116 p53 Agonism Beta-lactamase Assay, Ratio, Phase 4 (AID 2283601)
Procedure, shortened: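 HCT-116 p53 beta-lactamase reporter cells (4000/well) preincubated 5 h, then compound (217-fold dilution of DMSO stock) for 16 h at 37C. CCF4-AM substrate added 2 h at room temperature; 460/530 nm emission ratio fitted upward versus DMSO.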

[6] = TOX21_p53_BLA_p5_viability: Viability Assessment in the Tox21 HCT-116 p53 Agonism Beta-lactamase Assay, Phase 5 (AID 2283600)
Procedure, shortened: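 Luciferase-coupled ATP quantitation of cells treated for 16 h (37C, 5% CO2) with test chemicals delivered in DMSO via a 217-fold dilution; 4000 cells/well; reagent incubated 30 min at room temperature before luminescence reading.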

PGR (gene 5241) [7] = target: PGR (gene 5241) (UniProt P06401); test: TOX21_PR_BLA_Followup_Antagonist_ratio: Tox21 HEK293 Progesterone Receptor (PR) Antagonism Beta-lactamase Follow-Up Assay, Ratio (AID 2283934);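 further: PR-UAS-bla HEK293T cells stimulated with 1 nM R5020 agonist for 16 hr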
Procedure, shortened: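 Measured in PR-UAS-bla HEK293T cells co-treated with compound and 1 nM promegestone for 16 hr; beta-lactamase ratio read after 2 h FRET substrate loading, with parallel CellTiter-Glo cytotoxicity.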

[8] = TOX21_PR_BLA_Followup_Agonist_viability: Viability Assessment in the Tox21 HEK293 Progesterone Receptor (PR) Agonism Beta-lactamase Follow-Up Assay (AID 2283935);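 further: signal loss means lower viability so actives are cytotoxic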
Procedure, shortened: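 Viability is read as CellTiter-Glo luminescence, where loss of signal indicates cytotoxicity. The cells are PR-UAS-bla HEK293T given compounds for 16 hr at 37C and 5% CO2, in the same wells used for the bla readout.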

[9] = TOX21_PR_BLA_Followup_Antagonist_viability: Viability Assessment in the Tox21 HEK293 Progesterone Receptor (PR) Antagonism Beta-lactamase Follow-Up Assay (AID 2283936);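 further: cells exposed to compound with R5020 agonist for 16 h; hits lower the luminescence signal meaning cytotoxicity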
Procedure, shortened: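 PR-UAS-bla HEK293T cells in medium with 2% charcoal-stripped FBS were treated with compounds plus R5020 for 16 hr at 37C. After the beta-lactamase read, CellTiter-Glo was added to the same wells and luminescence read after 30 min at room temperature.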

PGR (gene 5241) [10] = target: PGR (gene 5241) (UniProt P06401); test: TOX21_PR_LUC_Followup_Antagonist: Tox21 HEK293 Progesterone Receptor (PR) Antagonism Luciferase Follow-Up Assay (AID 2283938);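 further: curve fitted upward as signal gain over DMSO baseline despite antagonist label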
Procedure, shortened: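 HEK293-PR-A-luc cells were precultured 5 days in medium with 10% charcoal-stripped FBS, seeded 3,000/well, then exposed to compounds in DMSO for 16 h at 37C. Luciferase was read by ONE-Glo luminescence after 30 min at room temperature.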

[11] = TOX21_PR_LUC_Followup_Antagonist_viability: Viability Assessment in the Tox21 HEK293 Progesterone Receptor (PR) Antagonism Luciferase Follow-Up Assay (AID 2283940)
Procedure, shortened: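 Loss of CellTiter-Glo ATP signal indicates cytotoxicity in HEK293-PR-A-luc cells grown in 10% charcoal-stripped FBS medium, seeded 3,000 per well and incubated 16 h with compound at 37C.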

[12] = TOX21_PR_LUC_Followup_Agonist_viability: Viability Assessment in the Tox21 HEK293 Progesterone Receptor (PR) Agonism Luciferase Follow-Up Assay (AID 2283941);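 further: loss of signal means cytotoxicity so actives lower viability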
Procedure, shortened: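 Seeding: HEK293-PR-A-luc, 3,000 cells/well, 5 h at 37C. Treatment: compound in DMSO, 16 h, 37C. Read: CellTiter-Glo ATP luminescence, signal loss taken as lower viability.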

[13] = CCTE_Harrill_HTTr_Viability_MCF7: CCTE's 6-hour Cell Viability Assessment for the High-Throughput Transcriptomics (HTTr) Platform, in MCF-7 cells cultured in DMEM + 10% fetal bovine serum, Harrill Lab (AID 2284010; active means hit-call score of the fitted dose curve at least 0.9, where 1 is the maximum; inactive means score below 0.9)
Procedure, shortened: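 Eight-point concentration series, six-hour exposure. Propidium iodide exclusion imaged to assess membrane integrity as a cytotoxicity readout; bidirectional fitting was done with DMSO as negative control and activity baseline.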

[14] = CCTE_Harrill_HTTr_Apoptosis_MCF7: CCTE's 6-hour Apoptosis Assessment for the High-Throughput Transcriptomics (HTTr) Platform, in MCF-7 cells cultured in DMEM + 10% fetal bovine serum, Harrill Lab (AID 2284011; active means hit-call score of the fitted dose curve at least 0.9, where 1 is the maximum; inactive means score below 0.9)
Procedure, shortened: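 MCF-7 cells in DMEM + 10% fetal bovine serum were exposed to chemicals for 6 hours over an eight-point dilution series. Caspase-3/7 activation was imaged by high content imaging with CellEvent Caspase 3/7 Green; bidirectional fitting used DMSO as baseline.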

[15] = CCTE_Harrill_HTTr_CellCount_MCF7: CCTE's Cell Proliferation Assessment for the High-Throughput Transcriptomics (HTTr) Platform, Harrill Lab (AID 2284012);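 further: count of Hoechst-stained nuclei per well by high-content imaging in MCF-7 cells; cells exposed to compound for six hours; intended direction is loss of nuclei count meaning fewer cells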
Procedure, shortened: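 For this full-screen endpoint, MCF-7 cultures received eight compound dilutions for six hours. Well nuclei counts from Hoechst imaging were analyzed relative to DMSO.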

Measured: AC50

Cellular tumor antigen p53 (Homo sapiens), sequence (P04637 whole entry, looked up): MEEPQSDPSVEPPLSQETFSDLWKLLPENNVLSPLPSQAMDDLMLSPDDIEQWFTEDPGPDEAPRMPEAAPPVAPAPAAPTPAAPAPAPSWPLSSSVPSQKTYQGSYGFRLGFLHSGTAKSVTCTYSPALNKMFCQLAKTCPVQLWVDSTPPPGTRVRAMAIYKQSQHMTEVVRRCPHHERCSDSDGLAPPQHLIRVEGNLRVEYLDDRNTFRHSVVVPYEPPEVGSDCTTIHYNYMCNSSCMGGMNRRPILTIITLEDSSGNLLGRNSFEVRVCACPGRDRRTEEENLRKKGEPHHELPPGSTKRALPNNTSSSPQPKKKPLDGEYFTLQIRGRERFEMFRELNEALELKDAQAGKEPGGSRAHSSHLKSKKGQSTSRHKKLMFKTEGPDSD
PGR (gene 5241), sequence (P06401 whole entry, looked up): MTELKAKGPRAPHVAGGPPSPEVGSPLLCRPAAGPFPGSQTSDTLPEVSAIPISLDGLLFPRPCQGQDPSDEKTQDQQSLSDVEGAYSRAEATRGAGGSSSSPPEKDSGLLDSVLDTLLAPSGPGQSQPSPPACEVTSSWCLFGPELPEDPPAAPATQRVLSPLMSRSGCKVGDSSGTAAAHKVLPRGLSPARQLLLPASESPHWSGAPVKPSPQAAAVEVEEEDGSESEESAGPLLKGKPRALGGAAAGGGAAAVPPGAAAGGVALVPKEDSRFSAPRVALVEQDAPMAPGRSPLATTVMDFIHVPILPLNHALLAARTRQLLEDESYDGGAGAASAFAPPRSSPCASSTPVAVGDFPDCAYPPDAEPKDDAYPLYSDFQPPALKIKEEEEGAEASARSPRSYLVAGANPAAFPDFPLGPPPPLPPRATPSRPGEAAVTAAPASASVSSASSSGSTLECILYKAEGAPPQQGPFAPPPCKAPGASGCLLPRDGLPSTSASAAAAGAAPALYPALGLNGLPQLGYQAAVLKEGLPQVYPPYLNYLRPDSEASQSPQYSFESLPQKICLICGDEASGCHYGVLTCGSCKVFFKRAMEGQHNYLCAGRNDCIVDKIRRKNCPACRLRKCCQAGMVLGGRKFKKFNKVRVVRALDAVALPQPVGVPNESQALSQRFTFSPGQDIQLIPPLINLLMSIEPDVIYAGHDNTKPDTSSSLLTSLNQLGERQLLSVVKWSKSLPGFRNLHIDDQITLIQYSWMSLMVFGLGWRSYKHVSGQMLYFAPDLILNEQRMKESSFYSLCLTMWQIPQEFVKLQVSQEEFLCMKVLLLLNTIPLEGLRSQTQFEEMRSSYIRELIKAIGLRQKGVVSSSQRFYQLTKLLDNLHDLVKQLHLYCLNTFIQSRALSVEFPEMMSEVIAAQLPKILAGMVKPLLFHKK

NC(=S)c1c(Cl)cccc1Cl
inactive: [1] | [2] | [3] | [4] | [5]

CN(C)c1ccc(N=Nc2ccccc2)cc1
inactive: [1] | [3] | [6]

CCC(=O)O[C@@](Cc1ccccc1)(c1ccccc1)[C@@H](C)CN(C)C
inactive: [1] | [2] | [3] | [4] | [6] | [5]

C[C@]12CC[C@H]3[C@@H](CCC4=CC(=O)CC[C@@H]43)[C@@H]1CC[C@@H]2OC(=O)CCc1ccccc1
not listed: [3] | [4] | [6] | [13] | [14] | [15]
inactive: all other assays above

CC(C)(C)C(=O)C(Cl)Cl
inactive: [1] | [2] | [4] | [5]

COC1=CC(=O)O[C@@H](/C=C/c2ccccc2)C1
inactive: [1] | [3] | [6] | [5]

Nc1ccccc1-c1ccccc1
inactive: [1] | [2] | [3] | [4] | [5]

C=CCBr
inactive: [1] | [2] | [4]

c1cc2c(c(NC3=NCCN3)c1)CCCC2
inactive: [1] | [2] | [4] | [6] | [5]

C1CCNCC1
inactive: [1] | [2] | [4] | [5]

CCCCC1C(=O)NC(=O)N(C2CCCCC2)C1=O (stereo not given)
inactive: [1] | [3] | [4] | [6]

CC(C)(C#N)C(C)(C)C#N
inactive: [1] | [2] | [3] | [4] | [6] | [5]

O=[N+]([O-])c1cccc2cccnc12
inactive: [1] | [2] | [4] | [6] | [5]

Clc1ccc(C(Cl)(Cl)Cl)c(Cl)c1
inactive: [1] | [2] | [5]

N#CSCc1ccccc1
active: [2] 30.7 µM
inactive: [1] | [3] | [4] | [5]

CCCC[N+]1(C)[C@@H]2CC(OC(=O)[C@H](CO)c3ccccc3)C[C@H]1[C@@H]1O[C@@H]12 (stereo not given in full)
inactive: [1] | [2] | [6] | [5]

CCCCCC[N+](=O)[O-]
inactive: [1] | [3] | [6]

CC(=O)O[C@H]1CC[C@H]2[C@@H]3CCC4=CC(=O)CCC4=C3C=C[C@]12C
inactive: [1] | [2] | [3] | [4] | [5]

N#CC(Cl)(Cl)Cl
inactive: [1] | [2] | [6]

Cc1ccccc1-n1c(CF)nc2ccc(N)cc2c1=O
inactive: [1] | [4]

NC1CCC(CC2CCC(N)CC2)CC1 (stereo not given)
inactive: [4]

CC1CCCC1
inactive: [2] | [4] | [5]

CCCCCCCCCC(=O)O[C@H]1CC[C@H]2[C@@H]3CCC4=CC(=O)CC[C@@H]4[C@H]3CC[C@]12C
inactive: [2] | [5]

CCC1(C)CC(=O)NC(=O)C1
inactive: [1] | [5]

c1ccc(CN2CCNCC2)cc1
inactive: [2] | [4]

CCN(Cc1ccc(Cl)nc1)/C(=C/[N+](=O)[O-])NC
inactive: [4]

CCN(CC)C(=O)N[C@@H]1C=C2c3cccc4[nH]cc(c34)C[C@@H]2N(C)C1
inactive: [2] | [4] | [6]

COc1ccc2c3c1O[C@H]1[C@@H](O)C=C[C@H]4[C@@H](C2)N(C)CC[C@@]341
inactive: [3] | [13] | [14] | [15]

CS(=O)(=O)Cl
inactive: [3] | [6] | [5]

CCNCC(O)c1cccc(O)c1 (stereo not given)
inactive: [2] | [4] | [6] | [5]

CCN[C@@H](C)Cc1ccccc1
inactive: [3]

CC(=O)[C@@]1(O)CC[C@H]2[C@@H]3CCC4=CC(=O)CC[C@]4(C)C3(F)[C@@H](O)C[C@@]21C (stereo not given in full)
inactive: [3] | [6]

O=c1[nH]c2ccccc2n1CCCN1CCC(n2c(=O)[nH]c3cc(Cl)ccc32)CC1
inactive: [2] | [6]

CC(C)c1c(CN(C)C(C)Cc2ccccc2)n(C)n(-c2ccccc2)c1=O (stereo not given)
inactive: [1] | [5]
